According to PubChem BioAssay (Tox21):
Where “and” joins values, the source holds several entries; their conditions need not be identical. Equal values may be shown once. Results filed as inconclusive are left out. Calls of active or inactive are those of the source. Unless noted, calls follow the shape of the dose curve; as a rule, active = well fitted curve in the direction sought with a large enough effect in the repeat runs; inconclusive = weak or mixed curves; inactive = no such curve, though single readings can be large; an effect the other way counts as inactive or inconclusive.

Experiments:
[1] = qHTS assay to identify aromatase inhibitors - cell viability counter screen (AID 743084);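 also: cells stimulated with testosterone during compound exposure; nearly all actives have a fitted effect of over 55% in size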
[2] = target: Aryl hydrocarbon receptor (Homo sapiens) (UniProt P35869); test: qHTS assay to identify small molecule that activate the aryl hydrocarbon receptor (AhR) signaling pathway (AID 743085); also: nearly all actives have a fitted effect of over 15% in size; also: potency is read from the fitted curve at half-maximal effect;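 as to activation: HG2L7.5c1 human HepG2 liver cells with stably integrated DRE-driven firefly reporter; series mostly up to about 70 µM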
Aryl hydrocarbon receptor (Homo sapiens), sequence (P35869 whole entry, looked up): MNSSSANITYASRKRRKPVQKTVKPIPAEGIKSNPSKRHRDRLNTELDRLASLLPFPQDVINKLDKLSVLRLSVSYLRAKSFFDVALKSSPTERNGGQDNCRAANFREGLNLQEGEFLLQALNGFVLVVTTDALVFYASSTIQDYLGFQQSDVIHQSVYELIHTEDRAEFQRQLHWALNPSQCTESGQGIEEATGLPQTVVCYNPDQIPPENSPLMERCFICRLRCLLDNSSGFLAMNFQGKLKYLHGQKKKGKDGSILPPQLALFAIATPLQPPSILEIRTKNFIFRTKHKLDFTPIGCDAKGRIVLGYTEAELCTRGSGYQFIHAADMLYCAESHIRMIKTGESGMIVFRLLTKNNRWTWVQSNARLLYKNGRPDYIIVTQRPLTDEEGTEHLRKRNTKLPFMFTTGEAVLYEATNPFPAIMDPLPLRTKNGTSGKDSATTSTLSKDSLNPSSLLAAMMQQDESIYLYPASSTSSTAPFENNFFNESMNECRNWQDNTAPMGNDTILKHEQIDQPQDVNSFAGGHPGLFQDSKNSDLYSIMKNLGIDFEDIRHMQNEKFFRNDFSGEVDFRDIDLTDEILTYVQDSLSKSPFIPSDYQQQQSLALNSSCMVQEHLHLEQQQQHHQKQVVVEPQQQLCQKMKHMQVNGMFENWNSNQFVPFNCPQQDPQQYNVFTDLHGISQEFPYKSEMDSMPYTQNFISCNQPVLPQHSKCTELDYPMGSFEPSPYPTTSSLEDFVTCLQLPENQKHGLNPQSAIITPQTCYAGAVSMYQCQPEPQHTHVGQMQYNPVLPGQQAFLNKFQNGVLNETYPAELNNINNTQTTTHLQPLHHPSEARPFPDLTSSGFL
Procedure, shortened: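 Luminescence read-out: ONE-Glo reagent, 30 min at room temperature, in HG2L7.5c1 HepG2 reporter cells treated 24 h at 37C. Viability was measured beforehand by CellTiter-Fluor fluorescence after 30 min at 37C.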

[3] = qHTS assay to identify small molecule that activate the aryl hydrocarbon receptor (AhR) signaling pathway - cell viability counter screen (AID 743086);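 also: HepG2 liver cells carrying the AhR DRE luciferase reporter; series mostly up to about 70 µM; nearly all actives have a fitted effect of over 45% in size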
Procedure, shortened: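 Cytotoxicity counter screen: CellTiter-Fluor signal (30 min, 37 C) in 4000 HepG2 cells/well carrying the DRE-luciferase reporter, following 24 h compound exposure at 37 C.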

[4] = target: Peroxisome proliferator-activated receptor gamma (Homo sapiens) (UniProt P37231); test: qHTS assay to identify small molecule agonists of the peroxisome proliferator-activated receptor gamma (PPARg) signaling pathway (AID 743094; active = well fitted activation curve with a large enough effect in the signal ratio in the repeat runs, not every such curve was filed as active; the % refers to the signal ratio)
Peroxisome proliferator-activated receptor gamma (Homo sapiens), sequence (P37231 whole entry, looked up): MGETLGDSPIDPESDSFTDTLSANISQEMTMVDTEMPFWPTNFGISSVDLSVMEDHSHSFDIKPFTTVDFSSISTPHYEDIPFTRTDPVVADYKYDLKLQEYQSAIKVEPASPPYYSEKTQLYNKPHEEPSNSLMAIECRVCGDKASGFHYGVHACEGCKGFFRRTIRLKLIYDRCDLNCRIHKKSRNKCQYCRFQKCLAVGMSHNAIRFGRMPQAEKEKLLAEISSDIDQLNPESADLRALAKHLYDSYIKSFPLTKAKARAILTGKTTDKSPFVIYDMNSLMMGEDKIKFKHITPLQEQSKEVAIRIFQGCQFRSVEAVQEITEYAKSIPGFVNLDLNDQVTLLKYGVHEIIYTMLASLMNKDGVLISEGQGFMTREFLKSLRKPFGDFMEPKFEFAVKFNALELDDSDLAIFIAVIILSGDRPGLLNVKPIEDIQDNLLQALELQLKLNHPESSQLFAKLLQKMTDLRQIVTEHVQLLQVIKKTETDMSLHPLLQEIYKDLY
Procedure, shortened: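 Beta-lactamase FRET fluorescence was the read-out after a 1 h room-temperature substrate step, following 17 h compound treatment at 37C of HEK293H cells expressing a UAS-driven bla reporter responsive to PPARg.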

[5] = target: Peroxisome proliferator-activated receptor gamma (Homo sapiens) (UniProt P37231); test: qHTS assay to identify small molecule antagonists of the peroxisome proliferator-activated receptor gamma (PPARg) signaling pathway (AID 743191; calls by dose curve; also: series mostly up to about 63 µM; nearly all actives have a fitted effect of over 30% in size)
Procedure, shortened: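 Beta-lactamase reporter under UAS control in HEK293H PPARg-bla cells; compound treatment 17 h at 37C. Read-out: fluorescence intensity after 1 h room-temperature incubation with LiveBLAzer B/G FRET substrate.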

[6] = qHTS assay to identify small molecule antagonists of the peroxisome proliferator-activated receptor gamma (PPARg) signaling pathway - cell viability counter screen (AID 743194); also: nearly all actives have a fitted effect of over 55% in size
Procedure, shortened: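 Viability was measured as CellTiter-Glo luminescence in GeneBLAzer PPARg UAS-bla HEK293H cells. These cells had been exposed 17 h at 37 C to compounds together with rosiglitazone at 50 nM final, with the beta-lactamase readout taken in the same wells.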

[7] = qHTS assay for small molecule agonists of the antioxidant response element (ARE) signaling pathway - cell viability counter screen (AID 743203; calls by dose curve; also: nearly all actives have a fitted effect of over 55% in size)
Procedure, shortened: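 HepG2 cells carrying ARE-driven beta-lactamase; 2,000 cells/well; 5 hrs plating; compound pinned from DMSO; 16 hrs 37C/5% CO2; CellTiter-Glo added; 30 min RT; luminescence.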

[8] = qHTS assay for small molecule activators of the heat shock response signaling pathway - cell viability counter screen (AID 743209); also: nearly all actives have a fitted effect of over 50% in size
Procedure, shortened: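 Luminescence from CellTiter-Glo, added after the beta-lactamase FRET read, gave the viability signal. Cells were HSE-bla HeLa treated with DMSO-dissolved compounds for 5 h at 37 C following overnight plating.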

[9] = qHTS assay for small molecule activators of the heat shock response signaling pathway (AID 743210; active = well fitted activation curve with a large enough effect in the signal ratio in the repeat runs, with a control signal flat, not every such curve was filed as active; the % refers to the signal ratio; also: potency is read from the fitted curve at half-maximal effect;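 as to activation: HeLa cells with beta-lactamase reporter driven by heat shock elements; series mostly up to about 63 µM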)
Procedure, shortened: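 In HSE-bla HeLa cells, 5 h compound incubation (37 C) precedes addition of LiveBLAzer B/G substrate; after 2.5 h at room temperature, fluorescence intensity indicates reporter induction.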

[10] = qHTS assay to identify small molecule agonists of the peroxisome proliferator-activated receptor delta (PPARd) signaling pathway - cell viability counter screen (AID 743211); also: nearly all actives have a fitted effect of over 55% in size
Procedure, shortened: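 Read-out: CellTiter-Glo luminescence, 30 min RT, measured in the same wells as the beta-lactamase reporter. Cells: GeneBLAzer PPAR delta UAS-bla HEK293H, 3000 cells/well, compound exposure 17 h at 37C.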

[11] = target: Peroxisome proliferator-activated receptor delta (Homo sapiens) (UniProt Q03181); test: qHTS assay to identify small molecule agonists of the peroxisome proliferator-activated receptor delta (PPARd) signaling pathway (AID 743212; calls by dose curve)
Peroxisome proliferator-activated receptor delta (Homo sapiens), sequence (Q03181 whole entry, looked up): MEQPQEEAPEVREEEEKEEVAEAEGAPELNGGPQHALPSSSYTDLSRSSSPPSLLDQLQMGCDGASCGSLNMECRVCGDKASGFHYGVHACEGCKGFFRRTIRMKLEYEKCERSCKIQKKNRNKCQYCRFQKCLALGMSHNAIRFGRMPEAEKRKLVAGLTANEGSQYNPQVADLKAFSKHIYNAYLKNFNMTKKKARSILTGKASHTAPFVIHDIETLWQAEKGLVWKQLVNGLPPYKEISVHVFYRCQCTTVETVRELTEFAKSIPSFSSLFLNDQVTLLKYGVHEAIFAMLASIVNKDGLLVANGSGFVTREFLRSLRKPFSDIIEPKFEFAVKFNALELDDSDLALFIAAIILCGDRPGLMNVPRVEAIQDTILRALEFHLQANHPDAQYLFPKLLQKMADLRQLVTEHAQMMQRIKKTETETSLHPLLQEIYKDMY
Procedure, shortened: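 HEK293H UAS-bla reporter cells, human PPARd system; compounds delivered in DMSO after 5 h plating, then at 37 C. Beta-lactamase FRET read, 2 h RT substrate step.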

[12] = qHTS assay to identify small molecule antagonists of the peroxisome proliferator-activated receptor delta (PPARd) signaling pathway - cell viability counter screen (AID 743213); also: nearly all actives have a fitted effect of over 50% in size
Procedure, shortened: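 Same-well viability: cells pre-incubated 5 h, dosed with compound plus 300 nM L165041, kept 17 h at 37 C, FRET substrate 2 h RT, then CellTiter-Glo 30 min RT and luminescence.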

[13] = target: Peroxisome proliferator-activated receptor delta (Homo sapiens) (UniProt Q03181); test: qHTS assay to identify small molecule antagonists of the peroxisome proliferator-activated receptor delta (PPARd) signaling pathway (AID 743215; active = well fitted inhibition curve with a large enough effect in the signal ratio in the repeat runs, not every such curve was filed as active; the % refers to the signal ratio;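 also: cells stimulated with agonist L165041 at 300 nM final during compound exposure; series mostly up to about 62 µM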)
Procedure, shortened: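 Read-out is beta-lactamase FRET fluorescence, measured 2 h after substrate addition at room temperature. Beforehand, UAS-bla HEK293H cells carrying the PPARd reporter were exposed to compounds with L165041 at 300 nM final for 17 h at 37 C.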

[14] = qHTS assay to identify small molecule agonists of the farnesoid-X-receptor (FXR) signaling pathway - cell viability counter screen (AID 743218); also: nearly all actives have a fitted effect of over 45% in size
Procedure, shortened: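 HEK 293T FXR-bla cells; 5 h pre-incubation, 16 h compound exposure at 37 C; LiveBLAzer substrate 2 h RT, then CellTiter-Glo 30 min RT, luminescence.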

[15] = qHTS assay to identify small molecule antagonists of the farnesoid-X-receptor (FXR) signaling pathway - cell viability counter screen (AID 743221; active = well fitted cell-killing curve with a large enough effect in the repeat runs, not every such curve was filed as active; also: nearly all actives have a fitted effect of over 50% in size)
Procedure, shortened: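 HEK 293T FXR-bla cells, 5 h pre-incubation; compound + CDCA 50 uM final, 16 h, 37 C; beta-lactamase FRET read first, then CellTiter-Glo luminescence, 30 min RT.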

[16] = target: Vitamin D3 receptor (Homo sapiens) (UniProt P11473); test: qHTS assay to identify small molecule agonists of the vitamin D receptor (VDR) signaling pathway (AID 743222; calls by dose curve)
Vitamin D3 receptor (Homo sapiens), sequence (P11473 whole entry, looked up): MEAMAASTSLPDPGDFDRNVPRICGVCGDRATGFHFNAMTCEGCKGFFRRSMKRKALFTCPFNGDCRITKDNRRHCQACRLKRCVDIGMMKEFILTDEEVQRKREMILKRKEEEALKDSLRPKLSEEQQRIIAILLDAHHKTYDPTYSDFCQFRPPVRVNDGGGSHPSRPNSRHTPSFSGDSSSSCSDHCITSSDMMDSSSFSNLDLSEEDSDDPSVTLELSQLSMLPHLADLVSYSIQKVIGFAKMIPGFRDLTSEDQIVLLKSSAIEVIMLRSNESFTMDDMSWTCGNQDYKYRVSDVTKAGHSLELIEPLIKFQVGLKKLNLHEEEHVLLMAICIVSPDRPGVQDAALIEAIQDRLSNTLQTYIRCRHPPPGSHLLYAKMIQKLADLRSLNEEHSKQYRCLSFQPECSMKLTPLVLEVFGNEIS
Procedure, shortened: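 VDR-bla cells, 2,000/well; 4 h preincubation 37C; cpd (DMSO) 16 h; LiveBLAzer B/G substrate 2 h RT; fluorescence intensity read.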

[17] = target: Vitamin D3 receptor (Homo sapiens) (UniProt P11473); test: qHTS assay to identify small molecule antagonists of the vitamin D receptor (VDR) signaling pathway (AID 743223; active = well fitted inhibition curve with a large enough effect in the signal ratio in the repeat runs, not every such curve was filed as active; the % refers to the signal ratio)
Procedure, shortened: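 Beta-lactamase reporter read-out: FRET substrate fluorescence after 2 h at room temperature, following 16 h exposure of VDR-bla cells to test compound plus 3 nM (final) 1alpha,25-dihydroxyvitamin D3 agonist at 37C.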

[18] = qHTS assay for small molecule agonists of the antioxidant response element (ARE) signaling pathway (AID 743202; active = well fitted activation curve with a large enough effect in the signal ratio in the repeat runs, not every such curve was filed as active; the % refers to the signal ratio; also: potency is read from the fitted curve at half-maximal effect)
Procedure, shortened: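 An ARE-responsive beta-lactamase gene stably integrated in HepG2 cells serves as reporter. After 5 h plating and 16 h compound incubation at 37 C, fluorescence of the B/G FRET substrate was measured.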

[19] = target: Bile acid receptor (Homo sapiens) (UniProt Q96RI1); test: qHTS assay to identify small molecule antagonists of the farnesoid-X-receptor (FXR) signaling pathway (AID 743217; active = well fitted inhibition curve with a large enough effect in the signal ratio in the repeat runs, not every such curve was filed as active; the % refers to the signal ratio)
Bile acid receptor (Homo sapiens), sequence (Q96RI1 whole entry, looked up): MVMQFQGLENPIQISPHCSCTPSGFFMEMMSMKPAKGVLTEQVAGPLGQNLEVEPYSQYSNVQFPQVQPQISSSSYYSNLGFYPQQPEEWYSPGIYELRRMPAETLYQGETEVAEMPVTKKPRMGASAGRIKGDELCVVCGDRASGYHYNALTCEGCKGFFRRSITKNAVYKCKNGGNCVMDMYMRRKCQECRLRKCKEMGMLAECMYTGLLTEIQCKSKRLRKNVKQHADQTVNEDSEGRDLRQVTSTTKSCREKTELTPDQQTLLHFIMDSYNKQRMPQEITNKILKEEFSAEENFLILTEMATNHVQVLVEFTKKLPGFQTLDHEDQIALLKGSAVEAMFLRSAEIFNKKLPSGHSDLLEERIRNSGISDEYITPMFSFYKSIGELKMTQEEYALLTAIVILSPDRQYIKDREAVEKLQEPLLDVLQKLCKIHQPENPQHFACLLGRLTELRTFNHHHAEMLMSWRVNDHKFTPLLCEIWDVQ
Procedure, shortened: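 HEK 293T FXR-UAS-bla, 5000 cells/well; compound + CDCA 50 uM final; 16 h, 37 °C; B/G FRET substrate 2 h RT; fluorescence.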

[20] = target: Bile acid receptor (Homo sapiens) (UniProt Q96RI1); test: qHTS assay to identify small molecule agonists of the farnesoid-X-receptor (FXR) signaling pathway (AID 743220; active = well fitted activation curve with a large enough effect in the signal ratio in the repeat runs, not every such curve was filed as active; the % refers to the signal ratio)
Procedure, shortened: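 Beta-lactamase reporter under UAS control in GeneBLAzer FXR HEK 293T cells (5000/well) measured with LiveBLAzer FRET substrate after 2 h at room temperature. Compound exposure lasted 16 h at 37C.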

Measured: Potency

O=C(O)c1ccc(C(=O)O)cc1
inactive: [1] | [2] | [3] | [4] | [5] | [6] | [7] | [8] | [9] | [10] | [11] | [12] | [13] | [14] | [15] | [16] | [17]

C#C[C@]1(O)CC[C@H]2[C@@H]3CCC4=CC(=O)CC[C@@H]4[C@H]3CC[C@@]21C
inactive: [1] | [2] | [3] | [4] | [5] | [6] | [7] | [8] | [9] | [10] | [11] | [12] | [13] | [14] | [15]

FC(F)(F)c1ccc(Cl)c(Cl)c1
inactive: [1] | [2] | [3] | [4] | [5] | [6] | [7] | [8] | [9] | [10] | [11] | [12] | [13] | [14] | [15] | [16]

CN(C)CCCN
inactive: [1] | [2] | [3] | [4] | [6] | [18] | [7] | [8] | [9] | [10] | [11] | [12] | [13] | [19] | [20] | [15] | [16] | [17]

C[C@H]1C[C@@H]2[C@H]([C@@H](O)C[C@@]3(C)[C@H]2CC[C@]3(O)C(=O)CO)[C@@]2(C)C=CC(=O)C=C12
inactive: [1] | [2] | [3] | [4] | [5] | [6] | [7] | [8] | [10] | [11] | [12] | [13] | [14] | [15]

COCCCOc1ccnc(CS(=O)c2nc3ccccc3[nH]2)c1C (stereo not given)
active: [2] 9.44 µM and 3.05 µM | [18] 6.09 µM
inactive: [1] | [6] | [7] | [8] | [9] | [10] | [12] | [14]

CCCSc1ccc2nc(NC(=O)OC)[nH]c2c1
inactive: [1] | [3] | [6] | [18] | [7] | [8] | [10] | [12] | [14] | [16]
active: [2] 4.52 µM and 34.4 µM | [9] 16.7 µM

OCCOCCN1CCN(C2=Nc3ccccc3Sc3ccccc32)CC1
inactive: [2] | [3] | [6] | [7] | [8] | [9] | [10] | [19] | [14] | [20] | [16] | [17]

CC1=CC(=O)NS(=O)(=O)O1
inactive: [1] | [2] | [3] | [6] | [18] | [7] | [8] | [9] | [10] | [12] | [19] | [15] | [16] | [17]

COc1ccc2cc([C@H](C)C(=O)O)ccc2c1
inactive: [1] | [3] | [6] | [18] | [7] | [8] | [10] | [12] | [14] | [15] | [16] | [17]
